According to PubChem BioAssay (NCATS):
Results filed as inconclusive are left out. Values without a mark were called inactive. Calls of active or inactive are those of the source. Calls come from the whole dose curve; as a rule, active = well fitted curve in either direction with a large enough effect (not every such curve was filed as active); inconclusive = small, poorly fitted or top-dose-only effect, or another doubt; inactive = flat fitted curve, though single readings scatter.

experiment: AP1 Signaling Pathway (AID 357); conditions: ME-180 (cervical carcinoma) AP-1-bla reporter, EGF-induced, beta-lactamase ratio, 5 h; series mostly up to 38 µM; activity change, negative = inhibition: at the top concentration;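 note: ME-180 reporter cells stimulated with EGF at its EC50 level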
In short: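 First, ME-180 AP-1-bla cells were cultured overnight at 37 °C in low-serum Opti-MEM. Next, titrated compounds with EC50 EGF were incubated 5 hours. Finally, CCF4 was added for 2.5 hours and the 460/530 nm ratio recorded.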
% is set by controls: 0 for no effect and ±100 for the full control effect.

Going from `c1ccc2cc(CC3=NCCN3)ccc2c1` to `Clc1cc(I)cc(Cl)c1NC1=NCCN1`, the “activity change, negative = inhibition” value rises from 6.37% to 17%.

Going from `CC(=O)NBr` to `NNC(N)=O`, the “activity change, negative = inhibition” value falls from 5.56% to 0.763%.

Going from `C[N+](C)(C)CC#CCOC(=O)Nc1cccc(Cl)c1` to `CCCN(CCC)CCc1c[nH]c2ccc(C(N)=O)cc12`, the “activity change, negative = inhibition” value rises from 11.3% to 22.2%.

Going from `NC(=O)CI` to `C[N+](C)(C)CCOC(=O)CBr`, the “activity change, negative = inhibition” value falls from 0.916% to -4.59%.

Compared with `N#CCCN`, `Cc1[nH]c2ccc(O)cc2c1CCN` is lower in “activity change, negative = inhibition” value: 12.9% for the first, 8.03% for the second.

Compared with `Clc1ccc(N2C[C@H]3CC[C@@H](C2)N3)nn1`, `CN1CCc2cccc(Cl)c2CC1` is higher in “activity change, negative = inhibition” value: 1.1% for the first, 11.3% for the second.

Going from `CCCN(CCC)CCc1ccc(O)c(O)c1` to `CN(N=O)c1ccc(O)c(O)c1`, the “activity change, negative = inhibition” value rises from -12.9% to -7.45%.

First: NC(=O)c1cc(N2CC2)c([N+](=O)[O-])cc1[N+](=O)[O-]
Second: O=[N+]([O-])c1cc(O)c(O)c([N+](=O)[O-])c1
The “activity change, negative = inhibition” value of the first is higher: 9.56% for the first, 5.96% for the second.

Going from `CN1CCc2cc(O)cc3c2[C@H]1Cc1ccc(O)c(O)c1-3` to `CN(N=O)c1cc(O)ccc1O`, the “activity change, negative = inhibition” value rises from -10.7% to -7.85%.

First: NNC(=O)c1ccc(O)cc1
Second: NCCc1c[nH]c2ccc(C(N)=O)cc12
The “activity change, negative = inhibition” value of the first is lower: 3.1% for the first, 13.2% for the second.

Going from `COc1ccc2[nH]c3c(c2c1)CCNC3` to `CCS(=O)(=O)Nc1cccc(C(=C2CCCCC2)c2cnc[nH]2)c1`, the “activity change, negative = inhibition” value falls from 17.2% to -14%.

First: NC(=O)COc1c(F)cc(SCCNS(=O)(=O)c2ccccc2)cc1F
Second: O=S1(=O)N(CCN2CC=C(c3c[nH]c4cc(F)ccc34)CC2)c2cccc3c2N1CCC3
The “activity change, negative = inhibition” value of the first is higher: -12.6% for the first, -28.2% for the second.

Going from `O=P(O)(O)C(Cl)(Cl)P(=O)(O)O` to `N#CC(C#N)=Cc1cc(O)c(O)c(O)c1`, the “activity change, negative = inhibition” value falls from 9.53% to 6.95%.

Going from `CC(C)[C@@]1(NC(=O)[C@@H]2C[C@@H]3c4cccc5[nH]cc(c45)C[C@H]3N(C)C2)O[C@@]2(O)[C@@H]3CCCN3C(=O)[C@H](Cc3ccccc3)N2C1=O` to `CCC(=O)O[C@@](Cc1ccccc1)(c1ccccc1)[C@@H](C)CN(C)C`, the “activity change, negative = inhibition” value rises from -22.1% [at 17.2 µM] to 3.24% [at 17.2 µM].

First: C[N+]1(C)CCc2cc3c(cc2[C@H]1[C@@H]1OC(=O)c2c1ccc1c2OCO1)OCO3
Second: O=S(=O)(O)c1cc(O)ccc1O
The “activity change, negative = inhibition” value of the first is higher: -2.02% [at 17.2 µM] for the first, -8.32% [at 17.2 µM] for the second.

With `CCC1(C)CC(=O)NC(=O)C1` the “activity change, negative = inhibition” value was 3.06% [at 17.2 µM].

With `CCCN(CCC)[C@@H]1CCc2cccc(O)c2C1` the outcome was “inactive”.
With `NC(N)=NOCC[C@H](N)C(=O)O` the outcome was “inactive”.
